Measured values from PubChem BioAssay (NCATS).
Values joined by “and” are separate entries in the source; they are usually repeats but may differ in a detail not shown here. Equal values may be shown once. Inconclusive results are not listed. Active and inactive are the calls of the source. Unless noted, calls follow the shape of the dose curve; as a rule, active = well fitted curve in the direction sought with a large enough effect; inconclusive = small, poorly fitted or top-dose-only effect, or another doubt; inactive = no such curve, though single readings can be large; an effect the other way counts as inactive or inconclusive.

What was measured:
[1] = AP1 Signaling Pathway (AID 357; active = well fitted curve in either direction with a large enough effect, not every such curve was filed as active; also: % is scaled to controls: 0 for no effect and ±100 for the full control effect); conditions: ME-180 AP-1-bla reporter, EGF-induced, beta-lactamase ratio, 5 h; at 7.69 µM (top of the series) unless noted
Outline: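 AP-1-bla ME-180 cells with beta-lactamase reporter under AP-1 response element, stimulated with EC50 EGF; compounds titrated, 5 hours at 37 degrees Celsius. CCF4 read at 460/530 nm ratio; positive and negative modulators judged by AC50.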

[2] = target: Cytochrome P450 1A2 (Homo sapiens) (UniProt P05177); assay: p450-cyp1a2 (AID 410; calls by dose curve; also: potency is read from the fitted curve at half-maximal effect;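 as to activity change, negative = inhibition: -100% = full effect of reference inhibitor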)
Outline: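 Inhibition was calculated relative to 57 uM furafylline (full inhibition). The reaction used human CYP1A2 at 20nM with Luciferin-ME at its Km, 100uM, driven by an NADPH-regenerating system for 60 min at room temperature.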

[3] = Stat Signaling Pathway (AID 446; active = well fitted curve in either direction with a large enough effect, not every such curve was filed as active;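 also: ME-180 cervical cancer cells given 40 pM IL-6 alongside compound; SIE-controlled beta-lactamase reporter measured as 460/530 nm FRET emission ratio; % is scaled to controls: 0 for no effect and ±100 for the full control effect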); conditions: ME-180 SIE beta-lactamase reporter, IL-6 stimulated, 5 h; at 7.69 µM (top of the series) unless noted
Outline: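 Screening format detects activators and inhibitors alike: ME-180 SIE-bla cells stimulated at 40 pM IL-6 for 5 hrs with compound, then dual-emission beta-lactamase read at 405 nm excitation.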

[4] = target: Glucocorticoid receptor (Homo sapiens) (UniProt P04150); assay: GR-GFP Redistribution (AID 450;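 active = compounds whose dose series gives a full or clear partial fitted curve of increased nuclear translocation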; also: potency is read from the fitted curve at half-maximal effect); conditions: U2OS GR-GFP nuclear translocation, laser cytometry, 2 h
[5] = target: Glucocorticoid receptor (Homo sapiens) (UniProt P04150); assay: GR-EFC Redistribution (AID 451; calls by dose curve; also: potency is read from the fitted curve at half-maximal effect); conditions: CHO-K1 GR-EFC translocation, beta-gal luminescence, 2 h
Outline: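 Translocation of GR-ED fusion to nuclear EA restores b-gal, read by luminescence after 1 h room-temperature detection. Engineered CHO-K1 biosensor cells, 1,000/well, exposed 2 h at 37 C to titrations up to 46 uM final.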

[6] = target: Mitogen-activated protein kinase 10 (Mus musculus) (UniProt Q61831); assay: JNK3 AlphaScreen Assay (AID 530; active = well fitted curve in either direction with a large enough effect, not every such curve was filed as active;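 also: kinase came from lysate of stimulated human HepG2 cells; signal reports phosphorylation of biotinylated GST-cJun 1-79 at Ser73 with 10 µM ATP; % is scaled to controls: 0 for no effect and ±100 for the full control effect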)
Outline: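 Room-temperature AlphaScreen kinase assay; pre-activated HepG2 lysate as JNK3 source, biotin-GST-cJun(1-79) substrate, 10 uM ATP, compound 15 min preincubation.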

[7] = qHTS Assay for Lipid Storage Modulators (AID 1519; calls by dose curve); conditions: Drosophila S3 cells, BODIPY lipid droplet/cell ratio, laser cytometry, cells loaded with oleic acid
Outline: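 Cells seeded at 5,000 per well were treated with compounds over a concentration series and loaded with oleic acid (400 uM, as added). Lipid droplet fluorescence (488 nm excitation, 500-530 nm channel) was read by laser-scanning cytometry and normalized to 20 uM Triacsin C.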

[8] = NFAT Signaling Pathway (AID 444; active = well fitted curve in either direction with a large enough effect, not every such curve was filed as active;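 also: carbachol stimulus at about its EC50 of 1 µM final; % is scaled to controls: 0 for no effect and ±100 for the full control effect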); conditions: Jurkat NFAT-bla M1, carbachol, beta-lactamase ratio, 5 h; at 7.69 µM (top of the series) unless noted
Outline: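 Read-out: CCF4 FRET ratio (460 nm/530 nm) after 1 h RT dye loading, used for %activity and AC50 from titration series. Cells: Jurkat NFAT-β-lactamase/M1 line, treated with compound plus 1 uM carbachol for 5 h, 37 °C.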

[9] = target: 3',5'-cyclic-AMP phosphodiesterase 4B (Homo sapiens) (UniProt Q07343); assay: qHTS Assay for Inhibitors of PDE-IV (AID 607; active = well fitted activation curve with a large enough effect in the main read-out, with a control signal flat, not every such curve was filed as active; also: % of control where 0% means no effect)
Outline: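 The readout is membrane depolarisation from a cAMP-sensing CNG channel, detected with a potential dye at ex 535/em 590. Cells were HEK293-derived (endogenous PDE-IV) at 1000 cells/well, titrated up to 22.9 uM final.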

[10] = target: ATP-dependent 6-phosphofructokinase (Trypanosoma brucei brucei) (UniProt O15648); assay: qHTS Assay to Find Inhibitors of T. brucei phosphofructokinase: hit validation (AID 492961)
Outline: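 In this biochemical qHTS validation, titrated compounds were tested against 1.25 nM PFK with 0.1 mM ATP and 0.5 mM F6P. Percent activity came from controls lacking or containing enzyme.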

[11] = target: Ubiquitin carboxyl-terminal hydrolase 1 (Homo sapiens) (UniProt O94782); assay: Inhibitors of USP1/UAF1: Pilot qHTS (AID 504865);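 also: rhodamine fluorescence freed from ubiquitin-rhodamine substrate followed over time; top concentration of the series differs between compounds; % is scaled to controls: 0 for no effect and ±100 for the full control effect; nearly all actives have a fitted effect of over 35% in size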
Outline: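 Deubiquitinase activity followed as kinetic rhodamine fluorescence release from 150 nM Ub-Rho. 1 nM USP1/UAF1 with compound, after 15 min room-temperature preincubation, in HEPES pH 7.8 buffer containing TCEP, EDTA, BSA and Tween-20.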

[12] = target: Luciferin 4-monooxygenase (Photinus pyralis) (UniProt P08659); assay: Biochemical firefly luciferase enzyme assay for NPC (AID 624030);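 also: purified P. pyralis luciferase at 10 nM with luciferin and ATP substrate; 0% = DMSO and -100% = full luciferase inhibition by PTC124 control; nearly all actives have a fitted effect of over 70% in size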
Outline: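 Direct inhibition of firefly luciferase enzyme (10 nM final, 50 mM Tris Acetate) assessed by luminescence within 5 minutes. Percent activity scaled between DMSO and PTC124 positive control, with concentration-effect curves classified by fit quality and response.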

[13] = qHTS profiling for inhibitors of Plasmodium falciparum proliferation (AID 504749);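 also: 0% = DMSO vehicle and full inhibition = artemisinin control; nearly all actives have a fitted effect of over 60% in size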; conditions: P. falciparum in erythrocytes, SYBR Green DNA, 72 h
Outline: (§1)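 Three-day growth assay of blood-stage parasites in erythrocytes (0.3% parasitemia, 2.5% hematocrit) at 37 C, 5% CO2, quantified by SYBR Green DNA staining after overnight detergent lysis.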

AS120 = assay: as above; conditions: P. falciparum in erythrocytes, SYBR Green DNA, 72 h; series mostly up to 28.7 µM
Outline: as §1

CP238 = assay: as above; conditions: P. falciparum in erythrocytes, SYBR Green DNA, 72 h; series mostly up to 12.8 µM
Outline: as §1

CP250 = assay: as above; conditions: P. falciparum in erythrocytes, SYBR Green DNA, 72 h; series mostly up to 12.8 µM
Outline: as §1

CP262 = assay: as above; conditions: P. falciparum in erythrocytes, SYBR Green DNA, 72 h; series mostly up to 12.8 µM
Outline: as §1

CP265 = assay: as above; conditions: P. falciparum in erythrocytes, SYBR Green DNA, 72 h; series mostly up to 12.8 µM
Outline: as §1

FAB9 = assay: as above; conditions: P. falciparum in erythrocytes, SYBR Green DNA, 72 h; series mostly up to 12.8 µM
Outline: as §1

[14] = measured here: cell count channel max response
[15] = measured here: lipid channel max response
[16] = at 12.8 µM (top of the series), parasite line A
[17] = at 12.8 µM (top of the series), parasite line B

Luciferin 4-monooxygenase (Photinus pyralis), sequence (P08659 whole entry, looked up): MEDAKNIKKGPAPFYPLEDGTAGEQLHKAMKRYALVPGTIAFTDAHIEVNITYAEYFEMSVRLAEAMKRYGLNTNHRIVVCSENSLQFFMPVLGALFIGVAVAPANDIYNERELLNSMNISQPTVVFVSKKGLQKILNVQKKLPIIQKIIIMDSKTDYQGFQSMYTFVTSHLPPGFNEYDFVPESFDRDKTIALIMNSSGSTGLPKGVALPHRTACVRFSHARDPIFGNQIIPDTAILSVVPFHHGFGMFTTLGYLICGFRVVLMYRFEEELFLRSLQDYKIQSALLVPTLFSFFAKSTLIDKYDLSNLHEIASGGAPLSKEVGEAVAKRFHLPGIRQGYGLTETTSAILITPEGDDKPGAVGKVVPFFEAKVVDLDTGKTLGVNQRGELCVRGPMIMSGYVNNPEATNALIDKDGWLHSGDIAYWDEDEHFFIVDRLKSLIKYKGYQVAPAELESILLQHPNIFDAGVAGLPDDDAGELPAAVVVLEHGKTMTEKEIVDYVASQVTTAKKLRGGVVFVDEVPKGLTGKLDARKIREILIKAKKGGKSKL
Cytochrome P450 1A2 (Homo sapiens), sequence (P05177 whole entry, looked up): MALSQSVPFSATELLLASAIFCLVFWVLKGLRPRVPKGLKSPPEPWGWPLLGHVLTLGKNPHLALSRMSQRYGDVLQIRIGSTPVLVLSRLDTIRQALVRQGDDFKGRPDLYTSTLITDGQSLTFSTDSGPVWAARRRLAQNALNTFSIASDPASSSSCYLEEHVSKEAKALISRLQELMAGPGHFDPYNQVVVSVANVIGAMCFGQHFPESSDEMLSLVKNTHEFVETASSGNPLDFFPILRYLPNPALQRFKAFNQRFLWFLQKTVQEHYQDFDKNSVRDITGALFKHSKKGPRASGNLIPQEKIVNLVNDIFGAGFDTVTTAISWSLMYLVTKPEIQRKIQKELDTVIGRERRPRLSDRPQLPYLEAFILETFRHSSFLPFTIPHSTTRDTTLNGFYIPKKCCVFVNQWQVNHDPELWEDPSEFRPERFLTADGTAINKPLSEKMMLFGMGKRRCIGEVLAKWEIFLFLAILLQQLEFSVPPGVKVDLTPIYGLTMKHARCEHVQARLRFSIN
ATP-dependent 6-phosphofructokinase (Trypanosoma brucei brucei), sequence (O15648 whole entry, looked up): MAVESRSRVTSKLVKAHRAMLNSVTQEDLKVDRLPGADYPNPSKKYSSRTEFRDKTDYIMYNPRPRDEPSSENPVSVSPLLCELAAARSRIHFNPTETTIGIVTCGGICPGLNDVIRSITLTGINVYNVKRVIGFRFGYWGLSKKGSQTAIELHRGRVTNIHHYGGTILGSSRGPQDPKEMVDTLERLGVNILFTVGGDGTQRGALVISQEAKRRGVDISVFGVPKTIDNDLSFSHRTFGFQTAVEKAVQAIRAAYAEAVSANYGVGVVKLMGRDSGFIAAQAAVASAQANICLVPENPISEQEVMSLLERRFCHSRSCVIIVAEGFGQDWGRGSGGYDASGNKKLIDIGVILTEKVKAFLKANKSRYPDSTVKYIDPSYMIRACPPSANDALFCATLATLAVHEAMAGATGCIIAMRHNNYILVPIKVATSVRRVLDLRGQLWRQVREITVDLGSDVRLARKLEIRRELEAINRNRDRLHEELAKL
3',5'-cyclic-AMP phosphodiesterase 4B (Homo sapiens), sequence (Q07343 whole entry, looked up): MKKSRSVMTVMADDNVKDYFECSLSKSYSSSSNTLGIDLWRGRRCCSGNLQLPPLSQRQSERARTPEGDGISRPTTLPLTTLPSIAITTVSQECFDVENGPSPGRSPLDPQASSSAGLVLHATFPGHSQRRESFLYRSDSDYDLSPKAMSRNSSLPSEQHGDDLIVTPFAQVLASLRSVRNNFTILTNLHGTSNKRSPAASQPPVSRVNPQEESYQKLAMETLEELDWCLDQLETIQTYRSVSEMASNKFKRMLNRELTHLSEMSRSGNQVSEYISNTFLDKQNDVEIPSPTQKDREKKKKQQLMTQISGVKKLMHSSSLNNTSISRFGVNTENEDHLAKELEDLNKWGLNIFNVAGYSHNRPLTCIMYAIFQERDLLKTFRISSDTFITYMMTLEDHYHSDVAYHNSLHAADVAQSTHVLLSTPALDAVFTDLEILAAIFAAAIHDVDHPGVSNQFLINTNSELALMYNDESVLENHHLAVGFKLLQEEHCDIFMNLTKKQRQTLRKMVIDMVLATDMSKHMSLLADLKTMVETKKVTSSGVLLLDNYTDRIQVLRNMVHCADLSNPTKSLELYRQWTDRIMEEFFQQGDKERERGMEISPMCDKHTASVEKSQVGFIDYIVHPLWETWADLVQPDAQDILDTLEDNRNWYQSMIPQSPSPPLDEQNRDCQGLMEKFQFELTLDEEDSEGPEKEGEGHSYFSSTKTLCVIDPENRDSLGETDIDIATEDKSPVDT
Ubiquitin carboxyl-terminal hydrolase 1 (Homo sapiens), sequence (O94782 whole entry, looked up): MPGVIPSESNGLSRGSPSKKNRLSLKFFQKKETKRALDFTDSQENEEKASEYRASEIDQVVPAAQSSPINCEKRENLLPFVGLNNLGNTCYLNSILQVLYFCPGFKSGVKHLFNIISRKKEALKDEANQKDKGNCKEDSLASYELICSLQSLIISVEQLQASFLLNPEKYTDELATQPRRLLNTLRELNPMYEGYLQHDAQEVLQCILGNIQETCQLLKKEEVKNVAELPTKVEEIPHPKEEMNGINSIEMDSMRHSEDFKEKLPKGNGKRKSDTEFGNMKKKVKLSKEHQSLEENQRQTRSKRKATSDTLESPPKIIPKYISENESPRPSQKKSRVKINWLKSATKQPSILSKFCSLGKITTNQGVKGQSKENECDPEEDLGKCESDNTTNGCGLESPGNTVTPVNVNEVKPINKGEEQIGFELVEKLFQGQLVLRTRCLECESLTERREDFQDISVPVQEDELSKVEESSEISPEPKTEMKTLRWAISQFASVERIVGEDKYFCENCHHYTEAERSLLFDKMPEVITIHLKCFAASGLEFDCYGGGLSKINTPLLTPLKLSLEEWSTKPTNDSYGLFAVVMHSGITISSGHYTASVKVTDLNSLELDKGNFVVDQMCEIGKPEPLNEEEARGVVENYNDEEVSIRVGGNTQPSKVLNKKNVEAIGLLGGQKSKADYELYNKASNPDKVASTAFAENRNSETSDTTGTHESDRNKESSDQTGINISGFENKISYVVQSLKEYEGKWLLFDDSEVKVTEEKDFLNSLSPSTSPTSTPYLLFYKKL
Glucocorticoid receptor (Homo sapiens), sequence (P04150 whole entry, looked up, the tested form may be a part): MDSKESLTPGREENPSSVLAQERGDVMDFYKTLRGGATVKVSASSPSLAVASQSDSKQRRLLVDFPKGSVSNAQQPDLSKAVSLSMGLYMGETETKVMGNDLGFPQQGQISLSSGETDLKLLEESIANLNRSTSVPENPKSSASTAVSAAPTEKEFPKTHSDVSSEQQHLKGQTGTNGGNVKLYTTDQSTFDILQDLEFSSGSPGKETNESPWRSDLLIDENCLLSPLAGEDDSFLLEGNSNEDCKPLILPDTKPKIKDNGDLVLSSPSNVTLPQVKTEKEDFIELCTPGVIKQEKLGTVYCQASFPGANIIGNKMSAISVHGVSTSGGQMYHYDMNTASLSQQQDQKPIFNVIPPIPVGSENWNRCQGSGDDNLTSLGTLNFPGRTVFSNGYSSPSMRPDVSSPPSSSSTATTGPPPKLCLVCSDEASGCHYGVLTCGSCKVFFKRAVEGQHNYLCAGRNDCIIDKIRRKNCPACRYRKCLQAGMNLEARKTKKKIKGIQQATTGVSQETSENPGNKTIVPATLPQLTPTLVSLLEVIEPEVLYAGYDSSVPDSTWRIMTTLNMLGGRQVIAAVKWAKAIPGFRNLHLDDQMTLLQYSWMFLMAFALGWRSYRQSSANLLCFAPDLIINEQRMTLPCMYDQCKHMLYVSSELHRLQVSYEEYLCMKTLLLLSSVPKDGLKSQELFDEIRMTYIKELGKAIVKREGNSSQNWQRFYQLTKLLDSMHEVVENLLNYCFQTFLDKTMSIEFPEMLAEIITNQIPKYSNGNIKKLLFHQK

CCCN1C[C@H](CSC)C[C@H]2c3cccc4[nH]cc(c34)C[C@@H]21
active: Potency [2] 3.16 µM and 1.58 µM
-9.12%: max response [7, 15]
inactive: activity change, negative = inhibition [1] -5.45% [at 17.2 µM] | activity, negative = inhibition [3] 6.37% [at 17.2 µM] | Potency [4] > 20.6 µM and > 46 µM | Potency [5] > 20.6 µM and > 46 µM | Potency [6] | activity change, negative = inhibition ([7]; at 25.7 µM (top of the series)) -0.938%
-9.01%: max response [7, 14]

CNc1nc(-c2ccccc2C(F)(F)F)nc2ccccc12
10%: max response [7, 14]
active: Potency [2] 251 nM
19.8%: max response [7, 15]
inactive: activity change, negative = inhibition [1] -1.48% | activity change, negative = inhibition [8] 5.59% | activity, negative = inhibition [3] 3.95% | Potency [4] > 46 µM | Potency [5] > 46 µM | Potency [6] | Potency [9] | activity change, negative = inhibition ([7]; at 57.5 µM (top of the series)) 5.47%

C[N+]1(C)CCC[C@@H](OC(=O)C(O)(c2ccccc2)c2ccccc2)C1
-16.2%: max response [7, 15]
inactive: activity change, negative = inhibition [1] 3.62% [at 17.2 µM] | Potency [2] | activity, negative = inhibition [3] 11.2% [at 17.2 µM] | Potency [4] > 20.6 µM | Potency [5] > 20.6 µM | Potency [6] | Potency [9] | activity change, negative = inhibition ([7]; at 25.7 µM (top of the series)) -3.46% | outcome [10] | Potency [11] | outcome [12] | activity, negative = inhibition [13, 16] 9.41% | activity, negative = inhibition [13, 17] 6.69% | Potency (AS120) | Potency (CP238) | Potency (CP250) | Potency (CP262) | Potency (CP265) | Potency (FAB9)
active: activity change, negative = inhibition [8] -62.4% [at 17.2 µM]
-12.3%: max response [7, 14]

CC1(C)Oc2ccc(C#N)cc2[C@H](N2CCCC2=O)[C@H]1O
inactive: Potency [4] > 46 µM | Potency [5] > 46 µM | Potency [6] | Potency [9] | activity change, negative = inhibition ([7]; at 57.5 µM (top of the series)) 0.0468% and 5.32% | outcome [10] | Potency [11] | outcome [12] | activity, negative = inhibition ([13]; at 28.7 µM (top of the series), parasite line A) 10.2% | activity, negative = inhibition ([13]; at 28.7 µM (top of the series), parasite line B) 9.46% | Potency (AS120) | Potency (CP238) | Potency (CP250) | Potency (CP262) | Potency (CP265) | Potency (FAB9)
6.51% and -0.942%: max response [7, 15]
5.79% and -0.997%: max response [7, 14]
active: Potency [2] 10000 nM

C[C@@H](C(=O)O)c1ccc(C(=O)c2cccs2)cc1
inactive: activity change, negative = inhibition [1] 4.04% [at 17.2 µM] | Potency [2] | activity change, negative = inhibition [8] -1.88% [at 17.2 µM] | activity, negative = inhibition [3] 1.29% [at 17.2 µM] | Potency [4] > 20.6 µM | Potency [5] > 20.6 µM | Potency [6] | Potency [9] | activity change, negative = inhibition ([7]; at 25.7 µM (top of the series)) 0.809% | outcome [10] | Potency [11] | outcome [12] | activity, negative = inhibition [13, 16] 0.517% | activity, negative = inhibition [13, 17] 11.1% | Potency (AS120) | Potency (CP238) | Potency (CP250) | Potency (CP262) | Potency (CP265) | Potency (FAB9)
-2.07%: max response [7, 15]
-2.83%: max response [7, 14]
